# Experimental data: the supplement of paper PMC6555819
# Tested on: VDR:RXRa (NR concentration 270 nM, RXRa partner concentration 90 nM)
# Assay: PBM binding z-score (relative to random genomic background probes); higher = stronger binding; sequences stand for … in GC…GCGATTGACAGCGTAGAATGAAGG
# Protocol: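 Protein-binding microarray (Agilent 4x180K custom design, double-stranded 60-nt probes: 5' GC cap, 34-nt variable region, 24-nt constant primer region; full probe sequence given). Purified or IVT nuclear receptor:RXRα heterodimers (3:1 NR:RXRα, mostly 270:90 nM) or homodimers were incubated for 1 h in PBS with 2% milk and no ligand, then detected with Alexa488 antibodies. Fluorescence from o1-orientation probes (~5 replicates averaged) was converted to z-scores against 500 random hg19 background probes. Variable regions are seed direct-repeat (DR0–DR5) sites, all their single-nucleotide variants and half-site ablations.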
row,Sequence,PBM binding z-score
1,TTACCAAGGTGAACGTCGTTGATCCCTCTGTAGA,0.322
2,ATCGAAAGGTTGTGAGGTGAGTATACAGAAAGGC,0.652
3,ATCGACAGGTCGAAGGTGAGTATACCCACCCGAA,0.627
4,CGTTAAAGTTCAACTAAGGTAACGTAAAGCACGC,4.58
5,CCTACTGGGCCAAAGGGCATTGATTCCAATGCTC,0.0732
6,GCTGCTAGGTCAGGTTGGTCAGCGAACGGGTACG,0.566
7,ATCTCTAGGTAACCAAGTTCAGGGAATGCCGAAC,3.85
8,CCGACTGGGGTAGAAAGGTTACCATACCATCCGG,0.692
9,TCATTTAGGTAATACAGGTGAAAGTCGGCATCTA,1.18
10,TATACAGGGTCAAAGGCCAGAATACGAATGTCGA,4.62
11,CAAACTACGTCACCGGAAGGTCAAAGTCCGCATG,3.23
12,ATATGTAGGTTAAGGGTCATTCAAGTTGGTTCGC,5.82
13,ACCAGCAGGCCAAGTTTGGGTCACTCAAACAAAG,0.61
14,TTAGCAAGGTGAAAGGTCGTTGATGCACGCCTTG,2.93
15,CTACGAAGGTGAACAAGGTCGTTGATTACTATTC,6.15
16,ACTAGCAGGCCAAGTTTGGTTCACTCAAACAAAG,0.34
17,CTAACTAGGTCAAGGACAGTGAATCTCCGCACGC,1.3
18,CAAACTAGGTCAAGGTCAAACTCGGTTTGTGCCA,5.49
19,GGAACGAGGGGAAGTTGATAGCAGAGTTTGATGG,-0.234
20,CGTCAAAGTTCCACTAAGGTAACGTAAAGCACGC,0.211

row,Sequence,PBM binding z-score
1,TCGAGTAGGTTACCAATAGGGCATTCAGCTTTCT,0.152
2,ACTATTAGTTGAGACGGGGGCAACCGATAGGTTG,2.71
3,TCTTGTAGATCAACAGCAGGTTAAGAAAGATCGA,0.341
4,ACAGACAGGGGAGTGAAGGTAACTCAGCTGGACG,-0.347
5,ACAGACAGGTGATGAAGGTAGCTCAGGCTATCAT,-0.287
6,CGAACGAGGGCATGAGTTGAGAGCAAATGCCGAT,1.01
7,CCTCGGAGGACAACAGGAGGTCAGAACTGCCAGA,1.67
8,CGAACGAGGGCAAGAGTTGATAGCAAATGCCGAT,0.703
9,AGCCAAAGTTCACTAGGTAACGTAAGATTCAGCT,3.41
10,ATCTCTAGGTAAAAGTACAGTGAATCCCGAGGAT,-0.148
11,CGAACTAGATCATTGACAGGACAGTGAATAGTAA,0.158
12,CGAACTAGGTCATCCAGGACAGCGAATACATTGA,4.63
13,CCTAGTTGGTCAGGAGGTCAGACACCGGATATGA,2.22
14,AGAACGAGGGCACGCTGAGTTGCTAGCAGAGTAG,1.18
15,TCTAGCAGGCCAGAGGGTAACTCAAGAGGTACGG,-0.204
16,CGTCAAAGTTCAAGGTAACGTTACAGAAAGCAGC,3.97
17,TCTATTAGTTGAAGGGCCACCGACGAGTCCGTTT,0.591
18,TCCATTAGTTGAAGGGCAACCGACGAGTCCGTTT,1.02
19,ACTATTAGATGAGACGAGGGCAACCGATAGGTTG,0.421
20,GACACAGGGTCAAGGCCAGAGTACGCGTATTGAT,4.36
